Screens as filed in PubChem.
SW480 rerep: inducers of DNA re-replication in SW480 colon cancer cells. SW480 DNA re-replication, Hoechst DNA content imaging, 48 h. Potency, µM (top dose mostly 46.1 µM), inactives show at the highest dose re-replication activation, actives largely listed as activators. 340,000 compounds, 1.8% hits. AID 624297; further: potency means the concentration at half of the fitted maximal effect; % of control where 0% means no effect; nearly all actives have a fitted effect of over 55% in size
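Readout is total intensity of Hoechst-stained nuclei, excited at 405 nm and collected at 500-530 nm. Compound treatment lasted 48 hr at 37 C in 5% CO2 before staining.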
MCF10A rerep: inducers of DNA re-replication in MCF 10A breast cells; MCF 10A DNA re-replication, Hoechst nuclear intensity, 48 h; Potency, µM (titrated, usually from 46.1 µM), for inactives: at the top dose activity, positive = re-replication, most hits filed as activators; 350,000 compounds, 2.9% hits; AID 624296; further: potency means the concentration at half of the fitted maximal effect; % of control where 0% means no effect; nearly all actives have a fitted effect of over 50% in size
KCNH2 WT inh: inhibitors of human wildtype KCNH2 potassium channel; Q12809; activity change, % at 1.84 µM; U2OS, BacMam KCNH2, thallium flux FluxOr; stronger effect = lower value; 340,000 compounds, 0.37% hits; AID 720551;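 active means maximum activity change below -70%; inconclusive means maximum activity change between -70% and -50%; inactive means maximum activity change above -50%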; further: on the % scale 0 is the no-effect control and ±100 the full control effect
Target sequence (Q12809 whole entry, looked up): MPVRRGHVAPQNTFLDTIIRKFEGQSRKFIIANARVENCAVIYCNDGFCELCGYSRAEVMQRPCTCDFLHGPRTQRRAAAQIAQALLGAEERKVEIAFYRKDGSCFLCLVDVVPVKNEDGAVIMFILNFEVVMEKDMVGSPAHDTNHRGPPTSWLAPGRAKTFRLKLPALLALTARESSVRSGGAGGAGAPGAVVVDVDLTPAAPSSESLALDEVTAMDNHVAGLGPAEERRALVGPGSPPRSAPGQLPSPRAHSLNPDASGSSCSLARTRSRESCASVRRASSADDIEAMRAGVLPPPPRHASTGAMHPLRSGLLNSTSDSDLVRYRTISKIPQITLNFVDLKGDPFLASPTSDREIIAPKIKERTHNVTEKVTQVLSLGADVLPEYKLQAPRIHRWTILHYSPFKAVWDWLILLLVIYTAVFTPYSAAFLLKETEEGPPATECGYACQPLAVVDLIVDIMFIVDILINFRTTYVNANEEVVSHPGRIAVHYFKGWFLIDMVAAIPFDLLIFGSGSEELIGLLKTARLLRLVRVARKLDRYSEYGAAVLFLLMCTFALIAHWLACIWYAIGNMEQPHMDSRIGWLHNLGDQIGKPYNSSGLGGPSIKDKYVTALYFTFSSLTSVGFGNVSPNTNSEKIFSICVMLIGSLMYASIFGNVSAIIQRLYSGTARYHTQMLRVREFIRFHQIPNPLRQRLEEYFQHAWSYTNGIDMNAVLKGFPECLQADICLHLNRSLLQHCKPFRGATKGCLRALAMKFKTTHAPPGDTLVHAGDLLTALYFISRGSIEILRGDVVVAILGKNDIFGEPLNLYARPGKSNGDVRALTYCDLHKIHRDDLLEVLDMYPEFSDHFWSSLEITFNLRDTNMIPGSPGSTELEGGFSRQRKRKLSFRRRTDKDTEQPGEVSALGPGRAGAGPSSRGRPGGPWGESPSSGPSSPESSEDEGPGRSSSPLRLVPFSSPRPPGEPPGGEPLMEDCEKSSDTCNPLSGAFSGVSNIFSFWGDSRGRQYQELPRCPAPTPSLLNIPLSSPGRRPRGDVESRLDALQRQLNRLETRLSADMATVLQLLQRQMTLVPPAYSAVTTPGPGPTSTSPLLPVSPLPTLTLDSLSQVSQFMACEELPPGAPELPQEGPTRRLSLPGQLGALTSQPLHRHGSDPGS
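U2OS cells were transduced with wild-type KCNH2 virus (2.03 x 10^8 / mL) for 4 h at room temperature, then cultured overnight at 37 C. Thallium flux was read with FluxOr dye. Rate constants were normalized to DMSO controls.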
KCNH2 3.1 inh: inhibitors of human KCNH2 3.1 potassium channel isoform; 340,000 compounds, 0.95% hits; activity change, % (tested at about 1.8 µM); U2OS KCNH2 3.1, thallium flux FluxOr; stronger effect = lower value; AID 720553;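 active means maximum activity change below -70%; inconclusive means maximum activity change from -70% to -50%; inactive means maximum activity change above -50%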;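 further: thallium influx rate constant from kinetic fluorescence after stimulation buffer; on the % scale 0 is the no-effect control and ±100 the full control effect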
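Channel expression came from 3.1 mutant virus (1.77 x 10^8 /mL) applied to suspended U2OS cells for 4 h. Flux was tracked with FluxOr dye plus Red40 quencher, and kinetic rate constants normalized to controls.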
KB-V1 cytotox: kills drug-selected multidrug resistant KB-V1 cells; KB-V1 MDR cells viability, CellTiter-Glo, 72 h; Potency, µM (top dose mostly 46.1 µM), most hits filed as cytotoxic; 400,000 compounds, 3.4% hits; AID 1347076; further: potency means the concentration at half of the fitted maximal effect; on the % scale 0 is the no-effect control and ±100 the full control effect; nearly all actives have a fitted effect of over 60% in size
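Readout: CellTiter-Glo luminescence, 10 min after addition. Cells: KB-V1 MDR subline, 72 h at 37 degrees C with compound. Analysis: corrected, normalized data fitted to concentration-effect curves.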
KB-3-1 tox: KB-3-1 parental cell cytotoxicity | 400,000 compounds, 1.4% hits | Potency, µM (doses to about 46.1 µM), actives largely listed as cytotoxic | AID 1347075 | KB-3-1 viability, CellTiter-Glo ATP luminescence, 72 h; further: potency means the concentration at half of the fitted maximal effect; on the % scale 0 is the no-effect control and ±100 the full control effect; nearly all actives have a fitted effect of over 60% in size
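Cells are dispensed, compounds pinned in, plates held at 37 °C for 72 h, then CellTiter-Glo is added and luminescence read after 10 minutes. Cell line: parental KB-3-1 in phenol-red-free DMEM, 10% FBS.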
An asterisk follows results filed as active. This is a sample that favours compounds with a hit; in the whole collection about 7.6% have one here. Unless noted, the call rests on the fitted dose curve; in most records, active means well fitted curve in the direction sought with a large enough effect; inconclusive means small, poorly fitted or top-dose-only effect, or another doubt; inactive means no such curve, though single readings can be large; an effect the other way counts as inactive or inconclusive.

CCc1nnc(NC(=O)C2CCN(c3ncnc4sc(C)c(C)c34)CC2)s1 was read as SW480 rerep -11.6%, MCF10A rerep 2.2%, KCNH2 WT inh 1.1, KCNH2 3.1 inh 2.4, KB-V1 cytotox inconclusive and KB-3-1 tox inactive.
Cc1ccc(S(=O)(=O)N2CCOCC2)cc1NC(=O)Nc1ccc([N+](=O)[O-])cc1 was read as SW480 rerep 3.3%, MCF10A rerep 5.6%, KCNH2 WT inh 4.3 and KCNH2 3.1 inh -2.1.
Cc1c(C(=O)N/N=C/c2ccc(Cl)cc2)[nH]c2ccc(Cl)cc12 was read as SW480 rerep 2.06µM*, MCF10A rerep inconclusive, KCNH2 WT inh 2.5, KCNH2 3.1 inh -4.1, KB-V1 cytotox inconclusive and KB-3-1 tox 1.03µM*.
For O=C(CN(Cc1ccco1)C(=O)c1ccc(N2CCCC2=O)cc1)Nc1ccccc1C(F)(F)F the results were SW480 rerep 1.7%, MCF10A rerep 1.9%, KCNH2 WT inh -6.5, KCNH2 3.1 inh -5.2, KB-V1 cytotox inactive and KB-3-1 tox inactive.
Screening COc1ccc(/C=N/NC(=O)c2cccnc2)cc1CSc1nc2ccccc2s1 returned SW480 rerep 20.6µM*, MCF10A rerep inconclusive, KCNH2 WT inh -8.1, KCNH2 3.1 inh -8.2, KB-V1 cytotox 11.6µM* and KB-3-1 tox inconclusive.
For COc1ccc(N2CCN(C(=O)C3CCC(Cn4c(=S)[nH]c5ccccc5c4=O)CC3)CC2)cc1 (stereo unspecified) the results were SW480 rerep inconclusive, MCF10A rerep 17.9%, KCNH2 WT inh 6.4, KCNH2 3.1 inh -13.8, KB-V1 cytotox 2.91µM* and KB-3-1 tox 18.4µM*.
Cc1ccccc1CS(=O)(=O)CCC(=O)NCCN1CCN(c2cccc(Cl)c2)CC1 was read as SW480 rerep -124.3%, MCF10A rerep 0.4%, KCNH2 WT inh 2.0, KCNH2 3.1 inh -16.7, KB-V1 cytotox 10.3µM* and KB-3-1 tox inactive.
`CC(C)c1cccc(C(C)C)c1NC(=O)COc1nncc2ccccc12` gave SW480 rerep inconclusive, MCF10A rerep inconclusive, KCNH2 WT inh -2.9, KCNH2 3.1 inh 9.3, KB-V1 cytotox inconclusive and KB-3-1 tox inactive.
`Clc1ccc2c(c1)-c1c(cnc3cc(-c4ccccc4)nn13)CO2` gave KB-V1 cytotox inconclusive and KB-3-1 tox inactive.
For Cc1cc(C(=O)OCC(=O)N(C)C2CCS(=O)(=O)C2)c(C)n1-c1ccccc1 (stereo unspecified) the results were SW480 rerep -3.0%, MCF10A rerep -10.3%, KCNH2 WT inh 3.4, KCNH2 3.1 inh 3.6, KB-V1 cytotox inactive and KB-3-1 tox inactive.
`CCN(CC)CC(=O)c1c(C)n(C)c2ccc(OC)cc12` gave KB-V1 cytotox inconclusive and KB-3-1 tox inactive.
Clc1ccccc1Cc1noc(CN2CCN(Cc3ccccn3)CC2)n1 was read as SW480 rerep 0.1%, MCF10A rerep 0.2%, KCNH2 WT inh -0.1, KCNH2 3.1 inh -6.9, KB-V1 cytotox inactive and KB-3-1 tox inactive.
`Cc1cc(N2CCCC2)nc2ccc(NC(=S)NC(C)C)cc12` gave SW480 rerep inconclusive, MCF10A rerep inconclusive, KCNH2 WT inh 5.5, KCNH2 3.1 inh -46.9, KB-V1 cytotox inactive and KB-3-1 tox inactive.
`Cc1cccc(C(=O)NCc2nnc(SCC(=O)NC(C)c3ccccc3)n2C)c1` (stereo unspecified) gave SW480 rerep 18.4µM*, MCF10A rerep -3.9%, KCNH2 WT inh -15.7, KCNH2 3.1 inh 9.5, KB-V1 cytotox inactive and KB-3-1 tox inactive.
Screening COc1ccc(CN2COc3ccc4c(-c5ccccc5)cc(=O)oc4c3C2)cc1OC returned KB-V1 cytotox inactive and KB-3-1 tox inactive.
`CCOC(=O)/C=C1\SCC(=O)N1CC(=O)Nc1ccc2c(c1)CCC2` gave SW480 rerep inconclusive, MCF10A rerep 9.2µM*, KCNH2 WT inh -17.2, KCNH2 3.1 inh 2.1, KB-V1 cytotox inconclusive and KB-3-1 tox inactive.
For Cn1c(/C=C/c2ccc(Cl)cc2)c([N+](=O)[O-])c(=O)n(C)c1=O the results were SW480 rerep 17.8%, MCF10A rerep 7.31µM*, KCNH2 WT inh 0.3, KCNH2 3.1 inh 12.6, KB-V1 cytotox inactive and KB-3-1 tox inconclusive.
For OC(COc1cccc2ccccc12)CN1CCN(c2cccc(Cl)c2)CC1 (stereo unspecified) the results were SW480 rerep 14.1%, MCF10A rerep 25.9µM*, KCNH2 WT inh 10.7, KCNH2 3.1 inh -13.7, KB-V1 cytotox inactive and KB-3-1 tox inactive.
For CCOC(=O)c1ccc(-c2c(-c3ccc4c(c3)OCO4)noc2C)cc1F the results were SW480 rerep -5.6%, MCF10A rerep inconclusive, KB-V1 cytotox inconclusive and KB-3-1 tox inconclusive.
For O=C(O)CSc1nnc(-c2cccc(S(=O)(=O)N3CCOCC3)c2)n1-c1cccc(Cl)c1 the results were SW480 rerep 0.7%, MCF10A rerep 1.5%, KCNH2 WT inh 0.2, KCNH2 3.1 inh -9.6, KB-V1 cytotox inactive and KB-3-1 tox inactive.
Screening O=C(O)c1ccc(N/N=C/c2cc3cc4c(cc3nc2Cl)OCCO4)cc1 returned SW480 rerep inconclusive, MCF10A rerep 13µM*, KCNH2 WT inh 5.0, KCNH2 3.1 inh -3.8, KB-V1 cytotox inactive and KB-3-1 tox inactive.
Screening CC(=O)c1ccc(Oc2nc(C)nc3c2oc2ccccc23)cc1 returned KB-V1 cytotox inactive and KB-3-1 tox 18.4µM*.
`CC1CCc2cc(F)cc3c(O)c(C(=O)NCCN(C)C)c(=O)n1c23` (stereo unspecified) gave SW480 rerep -15.2%, MCF10A rerep -2.4%, KCNH2 WT inh 6.8, KCNH2 3.1 inh 5.4, KB-V1 cytotox inactive and KB-3-1 tox inactive.
For Cc1cccc2cc(CN(CCN(C)C)C(=S)Nc3ccccc3)c(=O)[nH]c12 the results were SW480 rerep inconclusive, MCF10A rerep 7.8%, KCNH2 WT inh 15.5, KCNH2 3.1 inh 17.1, KB-V1 cytotox 23.1µM* and KB-3-1 tox inactive.
For CCC(Oc1ccccc1)C(=O)Nc1ccccc1C(=O)N1CCN(C)CC1 (stereo unspecified) the results were SW480 rerep 0.2%, MCF10A rerep -3.5%, KCNH2 WT inh -13.2, KCNH2 3.1 inh -4.1, KB-V1 cytotox inactive and KB-3-1 tox inactive.
